The source of these data is PubChem BioAssay.

The test in a line: MRP1 drug-resistance reversers in H69AR cells – cell-based, doxorubicin co-treatment, pilot screen (AID 601). The conditions noted are these: H69AR cells, CellTiter-Glo, 72 h; compound alone cytotoxicity; at 10 µM.
For `Cc1ccc(CNC(=O)C2CCCN(S(=O)(=O)c3cnc[nH]3)C2)cc1` (centres undefined), the viability was 106%. For the compound `COc1cc2c(cc1OC)C(c1ccc(C)o1)CC(=O)N2` (centres undefined), the viability was determined as 89.4%. In the case of `COc1ccc(S(=O)(=O)Nc2ccc(F)c(Cl)c2)cc1OC`, the viability worked out at 96.6%. Turning to `O=C(OCCN(CCOC(=O)c1ccncc1)S(=O)(=O)c1cccs1)c1ccncc1`, the viability is 104%. Take `N#CCCN(Cc1cccnc1)C(=O)Nc1ccc(Cl)c(Cl)c1`: the viability stood at 91.2%.

Take `NC(=O)CN1C(=O)C(O)(CC(=O)c2ccccc2O)c2ccccc21` (centres undefined): the viability was 91.8%. As for `CCCOc1ccc(C2C(C(=O)OC)=CN(CCOC)C=C2C(=O)OC)cc1`, the viability was 90.4%.

`C(=N\c1c(-c2ccccc2)nc2n1CCS2)/c1ccccc1`: the viability is 100%. For the compound `COC(=O)c1cn(NC(=O)C2CCCO2)c(=O)c2ccccc12` (centres undefined), the viability turned out to be 96.6%. On to `CCN1CCN(C(=O)C2CC(c3ccc(F)cc3)=NO2)CC1` (centres undefined), for which the viability turned out to be 99.1%.

Regarding `CCOC(=O)C1CCN(Cc2ccc(OC)c(C)c2OC)CC1`, the viability came out at 86.9%.

On to `Cn1c(NC(=O)c2ccccc2NC(=O)C(C)(C)C)nc2ccccc21`, for which the viability amounted to 60.6%. `Cc1cccc(CN2CCC(CNC(=O)C3CCCN(S(=O)(=O)c4cnc[nH]4)C3)CC2)c1` (centres undefined): the viability worked out at 89.8%. As for `CC1CC(NC(=O)c2cnc3n(c2=O)CCS3)CC(C)(C)C1` (centres undefined), the viability was 91.7%. In the case of `CC1CCCN(S(=O)(=O)c2coc(C(N)=O)c2)C1` (centres undefined), the viability was 94.6%. Next, `O=C(NCc1ccc2c(c1)OCO2)C1CCCN(S(=O)(=O)c2cccc3cccnc23)C1` (centres undefined): 83.3%.

Take `CC(C)(O)C#Cc1ccc(C(=O)N2CCN(C(=O)c3ccco3)CC2)cc1`: the viability worked out at 96.9%. Turning to `COC(=O)C1=C(C)Nc2nnnn2C1c1ccc(Cl)cc1Cl` (centres undefined), the viability is 93.3%. Next, `CC(NC(=O)C1CC1)C(c1cccs1)N1CCN(c2ccccc2)CC1` (centres undefined): 89.5%. For `O=C(Nc1c(C(=O)NCc2ccco2)cnn1-c1ccccc1)c1ccc(F)cc1`, the viability stood at 96.9%.

As for `COc1ccc(-n2c(Cc3cccn3C)nnc2SCC(=O)Nc2cccc(Cl)c2)cc1`, the viability was determined as 85.3%. Regarding `CCOC(=O)N1CCN(C(=O)c2ccc3nc4ccsc4c(=O)n3c2)CC1`, the viability worked out at 89.4%. As to `CCC(C)C(=O)Nc1nc2c(s1)C(=O)CC(C)(C)C2` (centres undefined), the viability turned out to be 89.5%. Take `COc1cc2c(cc1OC)CN(C(=O)CSc1nc3[nH]ncc3c(=O)n1-c1ccccc1)CC2`: the viability turned out to be 91.7%.

As for `CC(NC(=O)c1cc2c(=O)n(C)c3ccccc3c2n1C)c1ccc2c(c1)OCCO2` (centres undefined), the viability was 42.7%. As for `O=C(C1CCCN1S(=O)(=O)c1cccc2cccnc12)N1CCn2c1nc1ccccc12` (centres undefined), the viability amounted to 94.1%. Next, `CCn1c(SCC(=O)Nc2cc(C)ccc2C)nc2c(c1=O)SC(C)C2` (centres undefined): 83.1%; `CCOC(=O)c1sc2nc(NC(=O)COc3ccccc3)sc2c1C`: 69.4%; `Cc1ccc(-n2ncc3c(N4CCCC(C)C4)ncnc32)c(C)c1` (centres undefined): 61.6%. Then `O=C(O)C1C2C=CC3(CN(C4CCCC4)C(=O)C13)O2` (centres undefined), with 83.7%; and `CCCCSc1nc2c(cnn2-c2ccc(F)cc2)c(=O)[nH]1`, with 74%; and `CCCCCn1c(=O)[nH]c2cc(C(=O)NCCN3CCOCC3)ccc2c1=O`, with 105%. Consider `Cc1ccc(-c2cc3nc4c(c(=O)n3[nH]2)CCCC4)cc1`, for which the viability is 91.9%. Take `CCCOC(=O)c1[nH]c2c(c1C)C(=O)CC(c1cc(OC)c(OC)c(OC)c1)C2` (centres undefined): the viability worked out at 74.2%. Regarding `COc1cccc(-c2nc3n(n2)C(c2ccccc2Cl)C(C(N)=O)=C(C)N3)c1` (centres undefined), the viability worked out at 90.4%. With `Cc1c(NC(=O)c2ccc(Br)o2)c(=O)n(-c2ccccc2)n1C`, the viability was found to be 91.2%. Regarding `COc1ccc(-c2nc(CS(=O)CC(=O)NCc3ccccn3)c(C)o2)cc1` (centres undefined), the viability turned out to be 92.9%. Consider `CCOc1cc(C2NC(=O)NC(O)(C(F)(F)F)C2C(=O)c2ccccc2)ccc1OC` (centres undefined), for which the viability came out at 102%. For the compound `CN(CCCNC(=O)c1cn(C)c2ccc(S(=O)(=O)N(C)C)cc2c1=O)c1ccccc1`, the viability came to 87.7%.

Usually viability stands for a read-out of living cells in per cent, often relative to untreated cells.
